DT40 TDP1 CPT: DT40-hTDP1 cell growth loss with CPT | chicken DT40 Tdp1-/-;hTDP1 cells + 20 nM CPT, ATP luminescence, 48 h | Potency, µM (series often up to 46.2 µM), usual class: inhibitors | 420,000 tested, 12% active | AID 686979; note: nearly all actives have a fitted effect of over 55% in size
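Cell growth measured by CellTiter-Glo luminescence after a minimum 48 h, 37 C compound exposure with 20 nM CPT in Tdp1-knockout DT40 cells stably expressing hTDP1, seeded 400/well; qHTS titration format.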
KB-V1 MDR tox: kills drug-selected multidrug resistant KB-V1 cells. KB-V1 MDR cells viability, CellTiter-Glo, 72 h. Potency, µM (top dose mostly 46.1 µM), actives largely listed as cytotoxic. 400,000 tested, 3.4% active. AID 1347076; note: nearly all actives have a fitted effect of over 60% in size
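Readout: CellTiter-Glo luminescence, 10 min after addition. Cells: KB-V1 MDR subline, 72 h at 37 degrees C with compound. Analysis: corrected, normalized data fitted to concentration-effect curves.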
DT40 TDP1 no CPT: qHTS for Inhibitors of human tyrosyl-DNA phosphodiesterase 1 (TDP1): qHTS in cells in absence of CPT; AID 686978, 2013; Potency, µM (series often up to 46.2 µM), hits mostly inhibitors; DT40 Tdp1-/- hTDP1 cells, no CPT, ATP luminescence, 48 h; 420,000 tested, 15% active; note: nearly all actives have a fitted effect of over 55% in size
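DT40 Tdp1-/-;hTDP1 cells, no CPT (DMSO vehicle only), 400 cells/well; compounds pin-transferred; ≥48 hr, 37 °C; CellTiter-Glo 30 min RT dark, luminescence read.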
KB-3-1 cytotox: kills parental KB-3-1 adenocarcinoma cells. KB-3-1 viability, CellTiter-Glo ATP luminescence, 72 h. Potency, µM (series often up to 46.1 µM), actives largely listed as cytotoxic. AID 1347075. 400,000 tested, 1.4% active; note: nearly all actives have a fitted effect of over 60% in size
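Multi-concentration cytotoxicity screen in KB-3-1 cells grown in DMEM lacking phenol red with 10% FBS. After 72 h at 37 °C with compound, ATP-dependent luminescence was recorded.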
HT1080 IDH1KD tx: HT-1080 IDH1 knockdown cell toxicity (counter line); HT-1080 IDH1 knockdown viability, ATP luminescence, 48 h; Potency, µM (doses to about 46.1 µM), hits mostly cytotoxic; 360,000 tested, 2% active; AID 686971
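In this qHTS, HT-1080 cells depleted of IDH1 are exposed for 48 h at 37 °C to compound titrations. Toxicity is scored from CellTiter-Glo luminescence, with DMSO as full viability and medium alone as none.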
HT1080NT lethal: kills 2HG-producing HT-1080-NT fibrosarcoma cells | HT-1080-NT fibrosarcoma viability, CellTiter-Glo ATP luminescence, 48 h | Potency, µM (series often up to 46.1 µM), usual class: cytotoxic | 360,000 tested, 1.6% active;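 note: NT is the 2HG producing partner of a matched IDH1 knockdown line; nearly all actives have a fitted effect of over 55% in size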
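HT-1080-NT; 750 cells/well; 5% FBS RPMI; 48 h compound, 37 degrees C; CellTiter-Glo luminescence; curve fitting and curve-class assignment.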
Hits are given with their value; - = inactive; ? = inconclusive; . = not tested or not shown; ! = not active in a repeat; [ ] = another dose, or the depositor's remark. Most compounds without a hit are left out; they make up all but 19% or so of the library. Calls come from the whole dose curve; as a rule, active = well fitted curve in the direction sought with a large enough effect; inconclusive = small, poorly fitted or top-dose-only effect, or another doubt; inactive = no such curve, though single readings can be large; an effect the other way counts as inactive or inconclusive.

SMILES | DT40 TDP1 CPT | KB-V1 MDR tox | DT40 TDP1 no CPT | KB-3-1 cytotox | HT1080 IDH1KD tx | HT1080NT lethal
C/C(=C\C(=O)Nc1nccs1)c1ccccc1 | - | ? | - | - | - | -
CCOC(=O)Nc1ccc(NCc2ccc(F)cc2)nc1N | ? | - | 16µM! | - | ? | ?
CCc1ccc(S(=O)(=O)ON2C(=O)c3ccccc3C2=O)cc1 | 7.31µM | - | 11.6µM | - | - | -
COc1ccc(NC(=O)CSc2nc3nc(C)c(Cc4ccc(C)cc4)c(C)n3n2)cc1OC | ? | - | ? | - | . | .
CCN(C(=O)CC(C)C)c1nnc(Cn2nnc3ccccc32)s1 | ? | ? | 20.6µM | ? | - | -
Cc1c(CCOC(=O)c2ccccc2)sc[n+]1Cc1ccccc1 | 16.4µM | - | 23.1µM | - | - | -
CN1CCN(CCCCC(=O)c2ccccc2)CC1 | - | - | - | - | - | -
Cc1nc(-c2c(C(F)(F)F)noc2-c2ccc(O)cc2O)cs1 | ? | - | ? | - | ? | -[9.24 µM]
CCn1cc(C(c2ccccc2)C(C(C)=O)[N+](=O)[O-])c2ccccc21 (stereo not drawn) | ? | ? | ? | - | - | ?
O=C(Nc1c2ccccc2nc2ccccc12)C(Cl)(Cl)Cl | 16.4µM | - | 23.1µM | ? | - | -
CCn1c(SCC(=O)N2CCC(C)CC2)nc2c(c1=O)SCC2 | ? | - | ? | - | - | -
COc1c(C)cc(Br)cc1C(=O)Nc1ccc(C)cc1[N+](=O)[O-] | ? | - | 13µM | - | - | -
Cc1cccc(S(=O)(=O)Nc2ccc(-c3cn4ccccc4n3)cc2)c1 | - | 23µM | - | - | - | -
CC1=C(C(=O)Nc2cccnc2)C(c2ccc(C)cc2)n2nc(SCc3ccccc3F)nc2N1 (stereo not drawn) | - | - | - | - | . | .
Cc1cccc(NC(=O)C(=O)c2cc(C)n(-c3ccccc3)c2C)c1C | - | - | ? | - | . | .
Cn1c(=O)cc(OCCCC(=O)N2CCN(c3ccccc3)CC2)c2ccccc21 | ? | ? | ? | - | - | -
Cc1cc(C)cc(Oc2nc3c(C)cccn3c(=O)c2/C=C(\C#N)c2nc3ccccc3[nH]2)c1 | - | - | - | - | . | .
O=C(CCl)N1CCN(S(=O)(=O)c2ccc3c(c2)OCCCO3)CC1 | 5.2µM | - | 3.7µM | ? | ? | -[9.24 µM]
CCSCc1nnc(SCC(=O)Nc2ccc(F)cc2)n1CC | - | - | - | - | - | -
O=C(CCS(=O)(=O)c1ccccc1)N(CCCN1CCOCC1)c1nc2ccc(F)cc2s1 | 2.6µM | ? | 3.7µM | ? | ? | ?
O=C(NCc1ccco1)Nc1ccc2nsnc2c1 | 18µM | ? | 15µM | ? | ? | ?
COc1ccc(-c2oc3ncnc(N)c3c2-c2ccccc2)cc1 | - | - | ? | - | - | -
Cc1ccc(NS(=O)(=O)c2cc(C(=O)O)ccc2Cl)cc1 | - | ? | ? | - | - | -
O=C(NC(=S)Nc1ccccc1N1CCCC1)c1ccc(-c2cccc([N+](=O)[O-])c2)o1 | ? | 16.4µM | ? | ? | ? | ?
O=C(NCC(c1ccco1)N1CCc2ccccc2C1)C(=O)Nc1ccccc1 (stereo not drawn) | ? | - | ? | - | - | -
SMILES | DT40 TDP1 CPT | KB-V1 MDR tox | DT40 TDP1 no CPT | KB-3-1 cytotox | HT1080 IDH1KD tx | HT1080NT lethal
CCN(CC)C(=O)c1[nH]cnc1C(=O)Nc1ccccc1 | - | - | - | - | - | -
O=C(Nc1nc(-c2cccc3ccccc23)cs1)c1ccc2c(c1)S(=O)(=O)c1ccccc1C2=O | 18.4µM | - | 9.2µM | - | - | ?
c1ccc(-c2oc3ncnc(NCCCn4ccnc4)c3c2-c2ccccc2)cc1 | 23.1µM | - | 18.4µM | - | ? | ?
COc1cc(C(F)(F)F)ccc1C(=O)NCCc1ccco1 | - | - | - | - | ? | ?
COc1ccc2oc(=O)c(-c3nc4ccc(C)cc4[nH]3)cc2c1 | 1µM | ? | 1.5µM | - | . | .
Nc1nc(NCCO)nc(N2CCCCCC2)c1[N+](=O)[O-] | - | - | - | - | - | -
CN1C(=O)/C(=C2\SC(=S)N(CCCCCC(=O)O)C2=O)c2ccccc21 | ? | - | - | - | - | -
CC1CCCN(S(=O)(=O)c2cc(C(=O)NCc3ccccc3Cl)n(C)c2)C1 (stereo not drawn) | ? | - | ? | - | . | .
O=C(CC1CCCC1)NCCS(=O)(=O)N1CCN(c2ccccc2)CC1 | ? | - | ? | - | - | -
Cc1ccn2c(Cc3ccccc3)c(-c3ccc(F)cc3)nc2c1 | 23.1µM | - | 20.6µM | ? | - | -
CC(C)CCn1c(SCc2ccc(F)cc2Cl)nc2ccsc2c1=O | - | . | - | . | . | .
N#CC(C#N)=C1C(=O)N(CCN2CCOCC2)c2ccccc21 | 29.1µM | - | ? | - | - | -
NC(=O)c1ccccc1NC(=O)/C=C/c1ccccc1 | ? | ? | 20.6µM | - | - | -
NS(=O)(=O)c1ccc(CCNC(=O)c2ccc3c(c2)N(Cc2ccccc2)CCS3)cc1 | - | - | - | - | - | -
O=C(COC(=O)c1cc(=O)[nH]c2ccccc12)c1cccs1 | - | - | - | - | - | -
CC(C)(C)OC(=O)NCCc1nnc(SCC(=O)c2ccc(Cl)cc2)o1 | 23µM | ? | ? | - | - | -
Cc1cccc(NC(=O)CSc2nc3ccccc3nc2N2CCCC2)c1 | ? | ? | ? | ? | ? | -
CC1(C(=O)NCc2ccccc2)Cc2c(-c3cccc(C(F)(F)F)c3)ccnc2O1 (stereo not drawn) | 3.66µM | 6.51µM | 5.8µM | 16.4µM | 3.66µM | ?
CCN(CC)c1nc2c(S(=O)(=O)c3ccc(C)cc3)nnn2c2ccsc12 | - | - | - | - | . | .
Cc1ccc(C23CC4CC(CC(C(=O)NC(C)C)(C4)C2)C3)cc1 | ? | ? | 26µM | - | - | -

Source: PubChem BioAssay
